Results filed as inconclusive are left out. Entries that show only a call come without a potency. Active and inactive are the calls of the source. Calls follow the shape of the full dose curve.

The source of these data is PubChem BioAssay (Tox21).
Potency is read from the fitted curve at half-maximal effect.

The nature of this assay: qHTS assay to identify small molecule agonists of the hypoxia (HIF-1) signaling pathway - cell viability counter screen (AID 1224844). Also: nearly all actives have a fitted effect of over 50% in size. The conditions noted are these: HRE-bla ME-180 viability, CellTiter-Glo luminescence, 17 h; series mostly up to 76.8 µM. The source says:
National Center for Advancing Translational Sciences [NCATS]
NIH Chemical Genomics Center [NCGC]
U.S. Environmental Protection Agency [EPA]
National Institutes of Environmental Health Sciences [NIEHS]
National Toxicology Program [NTP]
U.S. Food and Drug Administration [FDA]
Hypoxia-inducible factor-1 (HIF-1) is the major hypoxia-regulated transcription factor that controls cellular responses to low oxygen concentration. HIF-1 is composed of two subunits: hypoxia responsive HIF-1-alpha and constitutively expressed HIF-1-beta, which is also known as aryl hydrocarbon receptor nuclear translocator. During hypoxic conditions, HIF-1-alpha heterodimerizes with HIF-1-beta and translocates into the nucleus where the HIF-1 complex binds to the hypoxia-response element (HRE) and activates expression of target genes such as VEGF (vascular endothelial growth factor). The HIF-1 pathway is essential to normal growth and development, and is involved in the pathophysiology of cancer, inflammation, and ischemia.
Using a beta-lactamase reporter-gene under control of the hypoxia response element, a cell-based assay [CellSensor(TM) HRE-bla ME-180 from Life Technologies, Carlsbad, CA] was used to measure hypoxia-induced signaling. Tox21 10K library compounds were measured for their ability to induce the reporter gene activity. The cytotoxicity of the Tox21 compound library against HRE-bla ME-180 cell line was tested in parallel by measuring cell viability using CellTiter-Glo assay (Promega, Madison, WI) in the same assay wells.
Tox21 Assay Protocol Summary:
HRE-bla ME-180 cells were dispensed at 2,000 cells per well in 6 uL of assay medium containing 0.5% dialyzed FBS into black wall/clear-bottom 1536-well plates using a Multidrop Combi (Thermo Scientific, Waltham, MA) dispenser. After the assay plates were incubated at 37C and 5% CO2 for 5 hrs, 23 nL of compounds dissolved in DMSO, positive controls or DMSO only was transferred to each well of the assay plate using a Pintool station (Kalypsys, San Diego, CA). The assay plates were incubated at 37C and 5% CO2 for 17 hrs. One uL of LiveBLAzerTM B/G FRET substrate (CCF4-AM) (Life Technologies) was added to each well using a Flying Reagent Dispenser (FRD, Aurora Discovery, San Diego, CA). After 2 hr incubation at room temperature, fluorescence intensity (405 nm excitation, 460 nm and 530 nm emissions) was measured using an Envision plate reader (PerkinElmer, Shelton, CT). For cytotoxicity, 4 ul/well of CellTiter-Glo reagent was added into the assay plates using an FRD. After 30 min incubation at room temperature, the luminescence intensity was measured using a ViewLux plate reader (PerkinElmer).
A general note: qHTS replaces the single test concentration by a dilution series.
Consider `Fc1ccccc1[C@@H](F)COC1CCC(Nc2ncnc3[nH]ncc23)CC1` (stereo not given in full), for which the Potency result was “inactive”. On the same count and under the same terms, the value for `Cc1nc2ccccn2c(=O)c1CCN1CCC(C(=O)c2ccc(F)cc2)CC1` was “inactive”; that for `CCCCCCCC/C=C\CCCCCCCC(=O)OC(CO)CO` was “inactive”. On the same count and under the same terms, then `CCCOC(=O)c1ccc(N)cc1`, with “inactive”; and `Cc1cc2nc3ccc(=[N+](C)C)cc-3sc2cc1N`, with 5.35 µM (active); and `Cc1ccc(S)cc1`, with “inactive”. Turning to `O=C(CCCN1CCN(c2ccc(F)cc2)CC1)NC1c2ccccc2CSc2ccccc21` (stereo not given), the Potency entry was “inactive”. Consider `C=CC(C)(O)CCCC(C)CCCC(C)CCCC(C)C` (stereo not given), for which the Potency entry was “inactive”. With `c1cc[c]([Bi]([c]2ccccc2)[c]2ccccc2)cc1`, the Potency entry was “inactive”. For `C/C=C/C=C/CCCCCCCO`, the Potency result was “inactive”. The same measure, in the same setting: then `CCCCCCCCCCCCCCC[C@H](O)[C@@H](N)CO`, with “inactive”; and `CC(=O)Nc1ccc(N)cc1`, with “inactive”.

`Fc1c(F)c(F)c(Br)c(F)c1F`: the Potency entry is “inactive”. Still for that read-out and setting: then `C[Si](NC1CCCCC1)(NC1CCCCC1)NC1CCCCC1`, with 19.5 µM (active). `Oc1cc(O)c(Cl)cc1Cl`: the Potency result was “inactive”. Take `Nc1c(I)cc(I)c(C(=O)N(CCC(=O)O)c2ccccc2)c1I`: the Potency result was “inactive”.

In the case of `CC(=O)[C@H]1CC[C@H]2[C@@H]3C[C@H](C)C4=CC(=O)CC[C@]4(C)[C@H]3[C@@H](O)C[C@]12C`, the Potency entry was “inactive”. `CO[Si](C)(OC)OC`: the Potency entry is “inactive”. For the compound `[O]=[Bi]`, the activity change, negative = cytotoxicity was 28.4% [at 6.97 µM] (inactive).

`CCN(Cc1cccc(S(=O)(=O)O)c1)c1ccc(C(=C2C=CC(=[N+](CC)Cc3cccc(S(=O)(=O)[O-])c3)C=C2)c2ccccc2)cc1`: the Potency result was “inactive”. As for `CC(CCO)CCc1ccccc1` (stereo not given), the Potency result is “inactive”. On the same count and under the same terms, the value for `Cc1ccccc1N1C(=O)c2cc(S(N)(=O)=O)c(Cl)cc2NC1C` (stereo not given) was “inactive”. In the case of `CC1CN(c2cc3c(cc2F)c(=O)c(C(=O)O)cn3-c2ccc(F)cc2F)CCN1` (stereo not given), the activity change, negative = cytotoxicity was 5.19% [at 6.97 µM] (inactive). Consider `CN1C(=O)CC(C)(c2ccccc2)C1=O` (stereo not given), for which the Potency result was “inactive”. For `CC(C)=CC=O`, the Potency entry was “inactive”. Same read-out and setting: the value for `COC(OC)(C(=O)c1ccccc1)c1ccccc1` was “inactive”. In the case of `Nc1nc(Cl)nc2c1ncn2[C@@H]1O[C@H](CO)[C@@H](O)[C@@H]1F`, the Potency result was “inactive”. `CCC(C)(O)CCC=C(C)C` (stereo not given): the Potency entry is “inactive”. Same read-out and setting: then `Nc1ccc(S(=O)(=O)O)cc1`, with “inactive”; and `CC1=C(/C=C/C(C)=C\C=C\C(C)=C\C(=O)O)C(C)(C)CCC1`, with 49 µM (active). Same read-out and setting: then `CO[C@H]1O[C@H](CO)[C@@H](O)[C@H](O)[C@H]1O`, with “inactive”; and `CCC(C(=O)OCCOCCN(CC)CC)c1ccccc1` (stereo not given), with “inactive”. Still for that read-out and setting: then `Cn1c(=O)c2c(ncn2CC(=O)O)n(C)c1=O`, with “inactive”; and `C=CC(=O)NCOCC(C)C`, with “inactive”; and `CCCCC(=O)O[C@]1(C(=O)CO)[C@@H](C)C[C@H]2[C@@H]3CCC4=CC(=O)C=C[C@]4(C)[C@@]3(F)[C@@H](O)C[C@@]21C`, with 34.7 µM (active).

Regarding `O=C(O)c1snc(Cl)c1Cl`, the Potency result is “inactive”. As for `CC(CCc1ccc2c(c1)OCO2)NN` (stereo not given), the Potency entry is “inactive”.

Take `O=C(C(=O)c1ccccc1)c1ccccc1`: the Potency result was “inactive”. The same measure, in the same setting: then `CC(C)c1nnc2ccc(-c3ocnc3-c3cc(F)ccc3F)cn12`, with “inactive”; and `N#C/C(=C1/SC[C@@H](c2ccc(Cl)cc2Cl)S1)n1ccnc1`, with “inactive”.
